# In all, about 5,500 compounds went through this assay and about 2,000 (36%) were called active. Another 18% or so got no clear call; they are omitted. This is one part of the list. A number with no mark means an inactive call. Cut-off read from the data, not from the text of the source: active = normalized growth mostly below about 0.91 (no sharp cut-off); inconclusive = no clear call, values can overlap the other calls; inactive = mostly above about 0.92.
# Assay: chemical genetic growth profiling, strain panel (AID 1159580);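 note: tested at 20 µM; growth read once vehicle control cultures reached saturation at 30 °C; 1 = growth at the plate median or of vehicle wells; lower values mean less growth of the strain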
# Conditions: S. cerevisiae deletion strains, growth OD
structure (smiles),measurement,setting,value
Clc1cncc(Cl)c1N/N=C\C1CC2C=CC1C2 (stereo not drawn),normalized growth,"locus YAL013W, strain DEP1, hits give low values",0.937
same,normalized growth,"locus YBR229C, strain ROT2, hits give low values",0.939
same,normalized growth,"locus YCL061C, strain MRC1, hits give low values",0.928
same,normalized growth,"locus YDL101C, strain DUN1, hits give low values",0.926
same,normalized growth,"locus YDL134C, strain PPH21, hits give low values",1.01
same,normalized growth,"locus YDR150W, strain NUM1, hits give low values",0.915
same,normalized growth,"locus YEL061C, strain CIN8, hits give low values",0.914
same,normalized growth,"locus YGR078C, strain PAC10, hits give low values",0.967
same,normalized growth,"locus YHR030C, strain SLT2, hits give low values",0.644 (active)
same,normalized growth,"locus YHR087W, strain rtc3, hits give low values",0.874 (active)
same,normalized growth,"locus YJL187C, strain SWE1, hits give low values",0.989
same,normalized growth,"locus YJR043C, strain POL32, hits give low values",1
same,normalized growth,"locus YJR075W, strain HOC1, hits give low values",0.935
same,normalized growth,"locus YLR039C, strain RIC1, hits give low values",0.599 (active)
same,normalized growth,"locus YLR058C, strain SHM2 (second series), hits give low values",0.99
same,normalized growth,"locus YLR085C, strain ARP6, hits give low values",0.74 (active)
same,normalized growth,"locus YLR262C, strain YPT6, hits give low values",0.601 (active)
same,normalized growth,"locus YML094W, strain GIM5, hits give low values",0.838 (active)
same,normalized growth,"locus YMR219W, strain ESC1, hits give low values",0.988
same,normalized growth,"locus YMR263W, strain SAP30, hits give low values",0.939
same,normalized growth,"locus YMR307W, strain GAS1, hits give low values",0.878
same,normalized growth,"locus YNL153C, strain GIM3, hits give low values",0.957
same,normalized growth,"locus YNL298W, strain CLA4 (second series), hits give low values",0.799 (active)
same,normalized growth,"locus YNL322C, strain KRE1, hits give low values",0.986
same,normalized growth,"locus YNR030W, strain Alg12, hits give low values",0.924
same,normalized growth,"locus YPL055C, strain LGE1, hits give low values",0.872
same,normalized growth,"locus YPL241C, strain CIN2, hits give low values",0.871
same,normalized growth,"locus YPR135W, strain CTF4, hits give low values",0.622 (active)

# From PubChem BioAssay AID1159580 (chemical genetic matrix, 2015)
